# Source: PubChem
# Rows were chosen to be rich in hits. Some 10% of all compounds tested hit in one or more screens of this group.
# HEK293 tox: HEK 293 cell cytotoxicity; 94,000 tested, 6.6% active; HEK 293 viability, ATP luminescence (CellTiter-Glo), 48-72 h; Potency, µM (top dose mostly 115 µM), for inactives: top-dose activity change, negative = cytotoxicity, usual class: inhibitors; note: nearly all actives have a fitted effect of over 60% in size
#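 Cytotoxicity was scored by loss of ATP-coupled luminescence (CellTiter-Glo) in HEK 293 cells. Compound treatment ran 48 or 72 hr at 37 degree Celsius, 5% CO2, 95% humidity.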
# 3T3 cytotox: cytotoxic compounds in NIH 3T3 cells; AID 1345082; 94,000 tested, 4.3% active; Potency, µM (highest dose often 96.7 µM), for inactives: top-dose activity change, negative = cytotoxicity, actives largely listed as inhibitors; NIH 3T3 viability, CellTiter-Glo ATP luminescence, 48-72 h; note: nearly all actives have a fitted effect of over 55% in size
#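 ATP-dependent luminescence (CellTiter-Glo) served as the viability signal for NIH 3T3 cells treated with compound for 48 or 72 hr at 37 °C.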
# GPT2 inhibitor: inhibitors of human GPT2 alanine aminotransferase | Potency, µM (top dose mostly 57.7 µM), inactives show at the top dose activity change, negative = inhibition, most hits filed as inhibitors | 100,000 tested, 0.25% active | Q8TD30 | Recombinant GPT2, coupled pyruvate oxidase/HRP Amplex Red fluorescence; note: nearly all actives have a fitted effect of over 60% in size
# Target sequence (Q8TD30 whole entry, looked up): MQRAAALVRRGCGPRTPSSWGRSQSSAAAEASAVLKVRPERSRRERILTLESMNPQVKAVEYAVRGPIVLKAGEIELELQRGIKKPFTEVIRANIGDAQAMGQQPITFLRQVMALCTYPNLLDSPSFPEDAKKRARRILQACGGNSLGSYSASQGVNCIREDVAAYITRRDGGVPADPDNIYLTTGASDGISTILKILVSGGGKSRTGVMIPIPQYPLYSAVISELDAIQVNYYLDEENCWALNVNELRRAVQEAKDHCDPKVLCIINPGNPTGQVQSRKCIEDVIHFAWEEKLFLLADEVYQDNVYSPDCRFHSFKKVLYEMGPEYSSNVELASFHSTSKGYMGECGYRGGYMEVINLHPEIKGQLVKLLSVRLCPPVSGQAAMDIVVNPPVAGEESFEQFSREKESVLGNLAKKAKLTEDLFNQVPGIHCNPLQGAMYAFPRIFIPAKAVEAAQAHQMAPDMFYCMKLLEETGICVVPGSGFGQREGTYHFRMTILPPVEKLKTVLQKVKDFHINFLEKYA
#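 Recombinant GPT2 (10ng/uL) with 250uM a-KG and 2mM L-alanine, 30 min at room temperature, in HEPES pH 7.5 buffer. Pyruvate detected by pyruvate oxidase/HRP/Amplex Red fluorescence after 30 min in the dark; AOA (50uM) as positive control.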
# hNpr1 antagonist: human Npr1 receptor antagonism; Potency, µM (doses to about 46.3 µM), inactives show top-dose activity change, negative = inhibition, most hits filed as inhibitors; 76,000 tested, 1.6% active; AID 1347048; HEK293 hNpr1 GloSensor cGMP, ANP-stimulated luminescence; P16066; calls by dose curve; note: nearly all actives have a fitted effect of over 60% in size
#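 Compound pre-incubated 30 min at room temperature on GloSensor-loaded HEK293 cells stably carrying hNpr1 and the pGS-40F cGMP biosensor. Stimulation uses hNppA at 0.1 nM final; luminescence is taken at baseline and 20 min post-agonist.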
# Luciferase inh: inhibitors of firefly (Photinus pyralis) luciferase | P08659 | purified P. pyralis luciferase, luminescence, biochemical | Potency, µM (titrated, usually from 115 µM), most hits filed as inhibitors | 76,000 tested, 2.5% active; note: nearly all actives have a fitted effect of over 65% in size
#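 Luminescence read by CCD imaging after purified firefly luciferase (10nM final) was added to substrate buffer holding 10uM D-luciferin and 10uM ATP, pH 7.5, pre-dosed with compound.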
# Starred values were filed as active, the others as inactive; i = inactive; ? = inconclusive; . = not tested or not shown; ! = repeats disagree; [ ] = another dose, or the depositor's remark. Unless noted, calls come from the whole dose curve; as a rule, active = well fitted curve in the direction sought with a large enough effect; inconclusive = small, poorly fitted or top-dose-only effect, or another doubt; inactive = no such curve, though single readings can be large; an effect the other way counts as inactive or inconclusive. % is set by controls: 0 for no effect and ±100 for the full control effect; potency is the fitted concentration of half-maximal effect.
SMILES,HEK293 tox,3T3 cytotox,GPT2 inhibitor,hNpr1 antagonist,Luciferase inh
Cc1nn(-c2ccccc2)c2c1C(C(C)C)N(C1CCN(C(=O)C(C)(C)C)C1)C2=O (centres undefined),89.1µM*,?,.,.,.
CSc1cccc(NC(=O)O[C@@H]2CC[C@]3(C)C(CC[C@@H](O)[C@H]3CC(=O)N3CCCC3)[C@]2(C)CO)c1 (some centres undefined),?,?,1.6%,1.7%,i
O=C(NCc1ccc(F)cc1)C1c2ccccc2C(=O)N(Cc2ccccc2)C12CCCC2 (centres undefined),39.8µM*,35.5µM*,-0.2%,-11.9%,i
COc1ccc(N2CCN(C(=O)C3CC(=O)N(c4n[nH]c5cccc(F)c45)C3)CC2)cc1 (centres undefined),39.8µM*,-14.4%,?,-15.4%,i
CCC(=O)Nc1cccc(OCC(=O)NCc2sc(C)nc2CC)c1,0.7%,2.1%,0.3%,-1.3%,i
COc1ccc(-c2cc(C[C@H]3CNCC[C@H]3CC(=O)N3CCN(c4ccccc4)CC3)no2)cc1,39.8µM*,25.1µM*,-0.9%,-0.5%,i
CC1(C)C(=O)N(CCOc2ccccc2)[C@H]2CN(c3cccc(C(F)(F)F)c3)C[C@@H]2[S+]1(=O)[O-],17.8µM*,11.2µM*,-17.3%,2.3%,i
Cn1cncc1CNC(=O)c1nc(-c2cccc(N3CCOCC3)c2)cc2c1ccn2C,?,50.1µM*,-4.4%[88.5 µM],-12.9%[70.6 µM],i
O=C1COc2ccc(-c3cc(F)cc(F)c3)nc2CN1Cc1ccccc1,?,?,-1.6%[88.5 µM],1.2%[70.6 µM],i
COc1ccc(C(=O)NC2CCCN(Cc3ccc(-c4cccc(OC)c4)cc3)C2)cc1 (centres undefined),35.5µM*,-37.3%,i,.,.
CC(C)(CC(=O)O)CC(=O)N1CCN2C(=O)c3cc(-c4ccc(Cl)cc4)ccc3NC(=O)[C@H]2C1,0.3%,-1.4%,i,-2.9%,i
COCCn1cnc2ccc(Nc3ccc(C(F)(F)F)cc3)nc2c1=O,?,?,-7.7%[88.5 µM],-13.4%[70.6 µM],i
COc1ccc(-c2cc(-c3cccnc3OC)cn3cncc23)cc1,?,35.5µM*,-17.7%[88.5 µM],-19.8%[70.6 µM],i
COc1cccc(-c2cc(-c3c(C)noc3C)c3cncn3c2)c1,?,39.8µM*,-5.4%[88.5 µM],-15.1%[70.6 µM],i
COc1ccc(-c2cc(-c3ccncc3)c3cncn3c2)cc1OC,?,25.1µM*,-18.9%[88.5 µM],0.6%[70.6 µM],i
COc1ccc(CNC[C@H]2O[C@H](Cc3cc(-c4cccc(O)c4)on3)CC[C@@H]2O)cc1,?,?,i,-25.2%[70.6 µM],i
O=C(NC1CCN(C(=O)c2ccc(-c3cccs3)cc2)CC1)C1CCCC1,?,?,i,.,.
Cc1ccc(C)c(-c2cc3c(=O)n(CCNC(=O)c4ccc(C#N)cc4)ccn3n2)c1,12.6µM*,?,i,-23.3%,i
CC(=O)Nc1ccc(CNC[C@H]2Cn3cc(-c4ccc(C)cc4)nc3CO2)cc1,?,?,i,5.1%[70.6 µM],70.8µM*
COc1ccc(CC(=O)NC2CCCc3c2[nH]c2c(Cl)cccc32)cc1OC (centres undefined),28.2µM*,12.6µM*,i,?,i
COCCNC(=O)c1nc2cccnc2n(Cc2ccccc2)c1=O,0.6%,-15.9%,i,.,.
COc1ccc(CNC(=O)CNC(=O)c2cccc(-c3ccc(SC)cc3)c2)cc1OC,31.6µM*,?,-1.9%,.,.
COC(=O)CNC(=O)c1nc2cccnc2n(-c2ccccc2OC)c1=O,i,-10.3%,i,.,.
NC[C@H](O)c1ccc(O)c(O)c1,.,.,10µM*!,.,.
Cc1cccc(CN2CCCC3(CCN(c4cc(C)c5ccccc5n4)C3)C2=O)c1 (centres undefined),35.5µM*,?,-10.1%,-28.6%,i
SMILES,HEK293 tox,3T3 cytotox,GPT2 inhibitor,hNpr1 antagonist,Luciferase inh
Cc1cccc(NC(=O)c2cc(-c3ccc[nH]3)n[nH]2)c1,-2.0%,-19.3%,3.8%,-18.1%,2µM*
Cc1ccc(NC(=O)Cn2c(-c3ccc(F)cc3)nc(C)c(CCO)c2=O)c(C)c1,?,-2.7%,i,6.5%,i
O=C(CC1CCCN(c2cn[nH]c(=O)c2)C1)N1CCN(c2cccc(Cl)c2)CC1 (centres undefined),?,?,i,0.0%,i
O=C(NCC(F)F)C1CCCN(Cc2cccc(-c3ccc(F)cc3F)c2)C1 (centres undefined),?,?,-9.7%,.,.
CCn1ccc(C(=O)N2CCC(c3nc(-c4cccn4C)no3)CC2)n1,-10.9%,-29.1%,i,.,.
C[S+](=O)([O-])N1CCCC1C(=O)N1CCC(N2Cc3ccccc3C2=O)CC1 (centres undefined),-2.1%,3.4%,1.5%,.,.
N#Cc1ccc(C(=O)N2CCCC(n3cc(-c4nc(-c5ccccc5)no4)nn3)C2)cc1 (centres undefined),?,-22.7%,-1.2%,11.2µM*,?
O=C(Nc1ccc2c(c1)OCCO2)N1CCC2(CC1)CC(N1CCOCC1)CCO2 (centres undefined),1.8%,-12.6%,i,.,.
O=C(Nc1cccc(C(F)(F)F)c1)N1C[C@@H](F)[C@@H](OCc2nc3ccccc3[nH]2)C1,100µM*,100µM*,i,-10.4%[70.6 µM],i
Cc1cc(C)n(-c2cccc(CN(C)C(=O)c3cn(Cc4ccc(Cl)cc4)nn3)c2)n1,?,?,-8.9%,-24.5%,i
O=C(CC1CCOC2(CCN(C(=O)c3cccs3)CC2)C1)N1CCCC1 (centres undefined),-8.3%,-17.1%,i,.,.
CNC(=O)c1cc(C2CC2)nc2c1c(C1CCCN1C(=O)c1ccccc1Cl)nn2C (centres undefined),i,-24.3%,.,.,.
CS(=O)(=O)N(Cc1cccnc1)C1CN(C(=O)Nc2ccc3c(c2)OCCO3)C1,6.4%,i,i,2.0%,35.5µM*
c1cncc(Nc2cc3c(cn2)CN(Cc2cccs2)CCN3)c1,?,?,-23.0%[88.5 µM],2.4%[70.6 µM],?
Cc1ccccc1-c1[nH]nc2ncc(-c3ccccc3O)nc12,63.1µM*,?,2.1%[88.5 µM],-15.4%[70.6 µM],i
COCCN1Cc2nc(-c3ccc(OC)c(F)c3)ccc2OCC1=O,-23.3%[172 µM],?,i,-0.2%[70.6 µM],i
O=C(Cc1cccc(Cl)c1)N1CCC(C(=O)N2CCC(N3Cc4ccccc4C3=O)CC2)CC1,50.1µM*,?,1.6%,.,.
COCCN1C(=O)CS(=O)(=O)C12CCN(C(=O)Cc1cccc(OC)c1)CC2,?,-12.3%,i,-3.5%,i
Cn1cc(-c2cnc(Nc3cnccn3)c3c2CCO3)cn1,1.5%[172 µM],?,-29.9%[88.5 µM],-0.7%[70.6 µM],?
O=C(Cc1ccccc1F)NC1CCN(c2cc(-c3cccs3)[nH]n2)C1 (centres undefined),15.8µM*,?,-23.0%,-17.9%,i
